AMA1 RON2 block – AMA1-RON2 (P. falciparum) interaction inhibition | AlphaScreen AMA1-biotinylated RON2 peptide binding | Potency, µM (doses to about 58.2 µM), hits mostly inhibitors | hit rate 0.2% among 360,000; further: nearly all actives have a fitted effect of over 45% in size
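AMA1 (3D7) with his tag at 25 nM final met compounds first, then biotinylated RON2 peptide at 25 nM; detection used donor plus acceptor beads, 10 µg/mL apiece, read by AlphaScreen after 30 min at room temperature.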
AmpC no deterg – inhibitors of E. coli AmpC beta-lactamase without detergent; AmpC nitrocefin hydrolysis, absorbance 480 nm, 0.0001% Triton; P00811; Potency, µM (top dose mostly 57.1 µM), most hits filed as inhibitors; hit rate 0.52% among 330,000; further: nearly all actives have a fitted effect of over 20% in size
Target sequence (P00811 whole entry, looked up): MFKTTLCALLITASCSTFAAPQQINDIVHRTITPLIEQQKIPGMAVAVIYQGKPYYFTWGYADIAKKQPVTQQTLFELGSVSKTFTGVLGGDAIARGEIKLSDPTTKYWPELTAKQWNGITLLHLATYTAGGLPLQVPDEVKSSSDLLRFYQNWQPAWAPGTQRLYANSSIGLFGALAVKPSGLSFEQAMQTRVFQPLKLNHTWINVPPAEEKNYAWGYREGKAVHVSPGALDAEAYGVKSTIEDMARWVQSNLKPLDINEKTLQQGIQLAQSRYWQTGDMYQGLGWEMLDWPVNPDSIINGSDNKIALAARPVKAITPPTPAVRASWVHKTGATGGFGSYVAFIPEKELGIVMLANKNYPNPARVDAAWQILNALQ
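AmpC (5.3 nM in the dispensed reagent) in 20 mM phosphate pH 7.0 with 0.01% (detergent screen) or 0.0001% Triton X-100 was preincubated with compounds for 15 min at room temperature. Nitrocefin was then added from an 800 uM solution, and hydrolysis was followed at 480 nm.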
AmpC inh detg – inhibitors of E. coli AmpC beta-lactamase with detergent. AmpC hydrolysis of nitrocefin, absorbance 480 nm, 0.01% Triton. Potency, µM (doses to about 114 µM), most hits filed as inhibitors. hit rate 0.041% among 370,000. AID 485294; further: nearly all actives have a fitted effect of over 25% in size
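AmpC (5.3 nM in the dispensed reagent) in 20 mM phosphate pH 7.0 with 0.01% (detergent screen) or 0.0001% Triton X-100 was preincubated with compounds for 15 min at room temperature. Nitrocefin was then added from an 800 uM solution, and hydrolysis was followed at 480 nm.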
SARS PLP yeast – SARS-CoV PLP inhibition in yeast; AID 485353; hit rate 0.19% among 330,000; S. cerevisiae expressing SARS-CoV PLpro, growth rescue; Potency, µM (series often up to 32.9 µM), usual class: activators; calls by dose curve; further: nearly all actives have a fitted effect of over 55% in size
CHX counter – counter-screen for Shiga toxin inhibitors: cycloheximide protein synthesis inhibition | cell reporter, cycloheximide protein synthesis inhibition counterscreen | max response, % | hit rate 12% among 300,000; in the data active means max response mostly above about 13%, no sharp cut-off; inactive means mostly below about 14%; further: read at 38.3 µM for the half of the compounds with a filed dose
Shiga toxin inh – Shiga toxin inhibition; Vero cells, Shiga toxin protein synthesis inhibition reporter; inhibition, % at 38.7 µM; hit rate 9.2% among 290,000; in the data active means inhibition mostly above about 28%, no sharp cut-off; inactive means mostly below about 43%
Numbers stand for hits; n = inactive; u = inconclusive; x = no result given; + = active, no number; [ ] = another dose, or the depositor's remark. Shown is part of a subset that was picked to be rich in hits. Unless noted, the call rests on the fitted dose curve; in most records, active means well fitted curve in the direction sought with a large enough effect; inconclusive means small, poorly fitted or top-dose-only effect, or another doubt; inactive means no such curve, though single readings can be large; an effect the other way counts as inactive or inconclusive.

SMILES | AMA1 RON2 block | AmpC no deterg | AmpC inh detg | SARS PLP yeast | CHX counter | Shiga toxin inh
O=C(Nc1cccc(S(=O)(=O)N2CCOCC2)c1)C1CCCCN1S(=O)(=O)c1ccccc1 (centres undefined) | n | n | n | n | x | x
O=C(Nc1ccc([N+](=O)[O-])cc1)Nc1ccc2c(c1)OCCO2 | n | n | n | n | 55.0 | 128.8
O=C(Cc1ccccc1)NCC(=O)N/N=C/c1cccs1 | n | n | n | n | n | n
O=C(Nc1nc2c(s1)CCCC2)c1cc(-c2ccccc2)nc2ccccc12 | n | n | n | n | 14 | n
CC(C)c1ccc(NC(=O)COc2ccc(C3SCCS3)cc2)cc1 | n | n | n | n | n | n
CCOC(=O)N1CCN(C(=O)c2ccccc2NC(=O)c2ccc(F)cc2)CC1 | n | n | n | n | n | n
COC(=O)/C=C/c1ccc(-n2ccnc2)cc1 | n | n | n | n | 40 | 38
Cn1c(SCC(=O)NNC(=O)c2ccccc2O)nnc1-c1ccccc1 | n | n | n | u | n | n
COc1cccc(C(=O)Nc2ccc(-c3nnc(-c4ccco4)o3)cc2)c1 | n | n | n | n | 17.4 | n
O=C(c1cc(COc2ccc(F)c(F)c2)on1)N1CCSCC1 | n | n | n | n | 46.5 | 62.3
Cc1cc(N2CCOCC2)n2ncc(-c3ccccc3)c2n1 | n | n | n | n | 34.0 | 100.3
COc1ccccc1NC(=O)COc1ccccc1C(=O)c1cnn(-c2ccccc2)c1 | n | n | n | n | 46.6 | n
COc1ccccc1C(C[N+](=O)[O-])c1c(N)n(C)c(=O)n(C)c1=O (centres undefined) | n | n | n | n | n | n
CC1CC(C)CN(c2ncnc3c2cnn3-c2ccc(Cl)cc2)C1 (centres undefined) | n | n | n | n | 59.3 | 105.3
O=C(NC1CC1)c1c(O)c2ccccc2[nH]c1=O | n | n | n | n | n | n
Cc1cc(C(=O)N=Nc2c(O)n(C)c3ccccc23)c(C)o1 | n[11.6 µM] | n | n | n | 27 | n
COCCCNC(=S)Nc1ccc(C)cc1 | n | n | n | n | n | n
COc1ccc(Cc2nnc(-c3cccc(C)c3)o2)cc1OC | n | n | n | u | 21 | 43
O=C(/C=C/c1ccc(F)cc1)c1ccccc1Br | n | n | n | n | 20 | n
COc1ccc(-c2nc(C#N)c(NCc3cccnc3)o2)cc1OC | n | n | n | n | n | n
Cc1ccnc(NC(=O)c2ccc3c(c2)C(=O)N(CC2CCCO2)C3=O)c1 (centres undefined) | n | n | n | n | 24 | 62
O=C(N/N=C/c1ccccc1OCc1ccccc1)c1cccs1 | n[2.32 µM] | n | n | n | 42 | +
CCOC(=O)N1CCC(NC(=O)c2ccc(Cl)cc2)CC1 | n | n | n | n | n | n
NC(=O)CSc1nc2ccc(NC(=O)COc3ccccc3)cc2s1 | x | x | n | x | x | x
COc1ccccc1-n1cnc2cc(NCc3ccccc3O)ccc21 | n | n | n | n | 22 | 70
SMILES | AMA1 RON2 block | AmpC no deterg | AmpC inh detg | SARS PLP yeast | CHX counter | Shiga toxin inh
O=C(Cc1cccs1)Nc1ccc(F)c(F)c1 | n | n | u | n | n | n
COc1cc(C2CC(c3c(C)cc(C)[nH]c3=O)=NN2c2ccccc2F)cc(OC)c1OC (centres undefined) | n | n | n | n | n | n
O=C(c1ccc2c(c1)OCO2)n1nnc2ccccc21 | x | n | u | n | n | n
COc1ccc(-n2nc(C(=O)NCC(=O)N3CCC4(CC3)OCCO4)c3ccccc3c2=O)c(OC)c1 | n | n | u | n | n | n
C=CC(=O)Nc1cccc(Oc2ccnc3[nH]ccc23)c1 | 25.1µM | x | x | x | x | x
O=C(CSc1nncc2ccccc12)N1CCOCC1 | n | n | n | n | 17 | n
C[C@H](NC(=O)c1nc[nH]c1C(=O)N1CCN(c2ccccc2)CC1)C(=O)OC(C)(C)C | n | n | n | n | n | n
Oc1c(/C=N/Nc2cccc3cccnc23)ccc2ccccc12 | n[11.6 µM] | n | n | n | 73.7 | 90.4
COc1cccc(NC(=O)c2cnc[nH]2)c1 | n | n | n | n | 33.4 | 40.8
CC(=O)Nc1cccc(OCCCOc2cccc([N+](=O)[O-])c2)c1 | n | x | x | x | x | x
O=C(Nc1ccc(F)cc1)Nc1ccc2c(c1)OCO2 | n | n | n | n | n | n
CC(=O)c1c(N2CCOCC2)nc(=S)n(-c2ccccc2)c1C | n | n | n | n | n | n
Cc1ccc(S(=O)(=O)NCC(=O)OCc2csc(-c3ccccc3)n2)cc1 | n | n | n | n | 14.8 | n
O=C(COC(=O)c1c(F)cccc1F)Nc1ccc2c(c1)OCO2 | n | n | n | n | x | x
Cc1cccc(C)c1NC(=O)N1CCN(c2nc3ccccc3s2)CC1 | n | n | n | n | n | n
O=C(c1ccccc1)c1ccc2nc[nH]c2c1 | n | u | n | n | n | n
COc1ccc(/C=C/C(=O)NC2CCCCCC2)cc1S(=O)(=O)N1CCOCC1 | n | n | n | n | 19.3 | n
c1ccc2c(c1)Cn1nc(Cc3nc4c(s3)CCCC4)nc1-2 | n | n | n | n | 35 | 74
CCSc1nnc([C@H](Cc2ccccc2)NC(=O)OC(C)(C)C)o1 | n | n | n | n | n | n
Clc1ccccc1-c1nnc2sc(-c3ccc4c(c3)OCO4)nn12 | n | n | n | n | 19 | 40
O=C(CSC1=NS(=O)(=O)c2cc(F)ccc2N1)NCc1ccc(F)cc1 | n | n | u | n | x | x
Cc1occc1C(=O)N(C)Cc1nc(-c2ccc(Cl)cc2)no1 | n | n | n | n | n | n
O=C(NCc1ccco1)c1ccc2c(c1)N(Cc1cccc(Cl)c1)C(=O)c1ccccc1S2(=O)=O | x | x | n | x | x | x
O=C(N/N=C/C=C/c1ccccc1)NC1CCCCC1 | n | n | n | n | 16 | n
CSc1ncccc1C(=O)OCc1c(F)cccc1Cl | n | n | u | n | 21 | 91
O=C(Nc1nc2ccccc2[nH]1)c1ccccc1OC(F)F | n | n | u | n | n | n
COc1cccc(C(=O)Nc2ccc(NC(=O)C3CCCCC3C(=O)O)cc2)c1 (centres undefined) | n | n | n | n | 39 | n
O=C(N/N=C/c1ccccn1)C(O)c1ccccc1 (centres undefined) | n | n | n | n | n | n
COc1ccc(OC)c(NC(=O)C2CCN(Cc3cnn(-c4ccccc4)c3-n3cccc3)CC2)c1 | u | n | n | n | n | n
Cc1ccc(C(=O)/C=C/Nc2ccccc2C(N)=O)o1 | n | x | n | x | 54 | 83

Source: PubChem (National Center for Advancing Translational Sciences (NCATS))
